{
  "source": "PubChem BioAssay (Tox21)",
  "note": "Records with an inconclusive call do not appear. Where a call stands in place of a potency, no number is given. The source made the active and inactive calls. Unless noted, calls come from the whole dose curve.",
  "data": [
    {"target": "Nuclear receptor ROR-gamma (Homo sapiens) (UniProt P51449)", "test": "qHTS assay to identify small molecule antagonists of the retinoid-related orphan receptor gamma (ROR-gamma) signaling pathway (AID 1159521; active = well fitted inhibition curve with a large enough effect in the repeat runs; note: top concentration of the series differs between compounds; nearly all actives have a fitted effect of over 50% in size)", "details": "Tet-on RORgamma CHO cells, RORE-luciferase, 16 h; series mostly up to 92.4 µM", "summary_of_the_method": "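Antagonist read-out: drop in luminescence (ONE-Glo) from an RORE-LUC reporter in CHO cells with doxycycline-inducible ROR-gamma; 2 hr compound pretreatment, 1 uM doxycycline, 16 hr incubation at 37 C.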", "values": [
      {"smiles": "Cc1ccc(S(=O)(=O)N=C=O)cc1", "Potency": "inactive"},
      {"smiles": "O=S(=O)(O)c1ccccc1", "Potency": "inactive"},
      {"smiles": "CN1C(=O)CC[C@H]1c1cccnc1", "Potency": "inactive"},
      {"smiles": "CCNC(=S)NCC", "Potency": "inactive"},
      {"smiles": "C=CC[N+](C)(C)CC=C", "Potency": "inactive"}
    ]},
    {"test_system": "not listed separately", "test": "qHTS assay to identify small molecule agonists of the AP-1 signaling pathway - cell viability counter screen (AID 1159525); note: nearly all actives have a fitted effect of over 55% in size", "details": "ME-180 AP-1-bla cells viability, ATP luminescence, 5 h; series mostly up to 76.8 µM", "summary_of_the_method": "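Each titration point was normalised to DMSO and tetra n-octyl ammonium bromide controls. The read was Cell Titer Glo luminescence after 30 min at RT, following 5 h compound exposure of ME-180 AP-1-bla cells at 37 °C.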", "values": [
      {"smiles": "NCCN1CCNCC1", "outcome": "inactive"},
      {"smiles": "CCCCCCCC=O", "outcome": "inactive"},
      {"smiles": "O=c1[nH]cnc2[nH]ncc12", "outcome": "inactive"},
      {"smiles": "c1ccc2c(c1)Cc1ccccc1-2", "outcome": "inactive"},
      {"smiles": "CC1(C)CC(N)CC(C)(CN)C1", "note": "(stereo unspecified)", "outcome": "inactive"},
      {"smiles": "CCCCCCO", "outcome": "inactive"},
      {"smiles": "O=C(O)Cn1c(=O)n(Cc2ccc(Br)cc2F)c(=O)c2ccc(Cl)cc21", "outcome": "inactive"},
      {"smiles": "OCc1ccccc1", "outcome": "inactive"},
      {"smiles": "Cc1ccc(C(C)C)c(O)c1", "outcome": "inactive"},
      {"smiles": "C=CC(=O)OCCC(=O)O", "outcome": "inactive"},
      {"smiles": "C=CC(C)CCCC(C)(C)O", "note": "(stereo unspecified)", "outcome": "inactive"},
      {"smiles": "COCCOC(=O)c1ccccc1C(=O)OCCOC", "outcome": "inactive"},
      {"smiles": "CCCCOC(=O)c1ccc(N)cc1", "outcome": "inactive"},
      {"smiles": "CC(CCO)CC(C)(C)C", "note": "(stereo unspecified)", "outcome": "inactive"},
      {"smiles": "C=CCCCCCCCCC(=O)O", "outcome": "inactive"},
      {"smiles": "C=C(C)[C@H]1CC=C(C)C(=O)C1", "outcome": "inactive"},
      {"smiles": "CCc1ccccc1CC", "outcome": "inactive"},
      {"smiles": "CCOCCOCCOCCO", "outcome": "inactive"},
      {"smiles": "O=C(O)c1ccc(S(=O)(=O)N(Cl)Cl)cc1", "outcome": "inactive"},
      {"smiles": "Clc1ccccn1", "outcome": "inactive"},
      {"smiles": "COCCCN", "outcome": "inactive"},
      {"smiles": "CN/C(=C\\[N+](=O)[O-])NCCSCc1csc(CN(C)C)n1", "outcome": "inactive"},
      {"smiles": "Brc1ccc(Br)c(Br)c1", "outcome": "inactive"},
      {"smiles": "CC1(C)NC(=O)NC1=O", "outcome": "inactive"},
      {"smiles": "CCO[Si](CCC#N)(OCC)OCC", "outcome": "inactive"},
      {"smiles": "Cc1ccc([N+](=O)[O-])cc1S(=O)(=O)O", "outcome": "inactive"},
      {"smiles": "O=C(O)c1ccccc1C(=O)O", "outcome": "inactive"},
      {"smiles": "CC1(C)OC[C@@H]2O[C@@]3(C(=O)O)OC(C)(C)O[C@H]3[C@@H]2O1", "outcome": "inactive"},
      {"smiles": "CNC(=S)N(C)C", "outcome": "inactive"},
      {"smiles": "O=C1CCCC1", "outcome": "inactive"},
      {"smiles": "CC(O)CC(C)(C)O", "note": "(stereo unspecified)", "outcome": "inactive"},
      {"smiles": "COC(=O)CCCC(=O)OC", "outcome": "inactive"},
      {"smiles": "C=CCc1ccc(OC)c(OC)c1", "outcome": "inactive"},
      {"smiles": "Cc1ccc(S(=O)(=O)N=C=O)cc1", "outcome": "inactive"},
      {"smiles": "O=S(=O)(O)c1ccccc1", "outcome": "inactive"},
      {"smiles": "CN1C(=O)CC[C@H]1c1cccnc1", "outcome": "inactive"},
      {"smiles": "CCNC(=S)NCC", "outcome": "inactive"},
      {"smiles": "C=CC[N+](C)(C)CC=C", "outcome": "inactive"}
    ]},
    {"test_system": "not listed separately", "test": "qHTS assay to identify small molecule agonists of the AP-1 signaling pathway (AID 1159526)", "details": "ME-180 AP-1-bla reporter, beta-lactamase FRET ratio, 5 h; series mostly up to 76.8 µM", "values": [
      {"smiles": "NCCN1CCNCC1", "Potency": "inactive"},
      {"smiles": "CCCCCCCC=O", "Potency": "inactive"},
      {"smiles": "O=c1[nH]cnc2[nH]ncc12", "Potency": "inactive"},
      {"smiles": "c1ccc2c(c1)Cc1ccccc1-2", "Potency": "inactive"},
      {"smiles": "CC1(C)CC(N)CC(C)(CN)C1", "note": "(stereo unspecified)", "Potency": "inactive"},
      {"smiles": "CCCCCCO", "Potency": "inactive"},
      {"smiles": "O=C(O)Cn1c(=O)n(Cc2ccc(Br)cc2F)c(=O)c2ccc(Cl)cc21", "Potency": "inactive"},
      {"smiles": "OCc1ccccc1", "Potency": "inactive"},
      {"smiles": "Cc1ccc(C(C)C)c(O)c1", "Potency": "inactive"},
      {"smiles": "C=CC(=O)OCCC(=O)O", "Potency": "inactive"},
      {"smiles": "C=CC(C)CCCC(C)(C)O", "note": "(stereo unspecified)", "Potency": "inactive"},
      {"smiles": "COCCOC(=O)c1ccccc1C(=O)OCCOC", "Potency": "inactive"},
      {"smiles": "CCCCOC(=O)c1ccc(N)cc1", "Potency": "inactive"},
      {"smiles": "CC(CCO)CC(C)(C)C", "note": "(stereo unspecified)", "Potency": "inactive"},
      {"smiles": "C=CCCCCCCCCC(=O)O", "Potency": "inactive"},
      {"smiles": "C=C(C)[C@H]1CC=C(C)C(=O)C1", "Potency": "inactive"},
      {"smiles": "CCc1ccccc1CC", "Potency": "inactive"},
      {"smiles": "CCOCCOCCOCCO", "Potency": "inactive"},
      {"smiles": "O=C(O)c1ccc(S(=O)(=O)N(Cl)Cl)cc1", "Potency": "inactive"},
      {"smiles": "Clc1ccccn1", "Potency": "inactive"},
      {"smiles": "COCCCN", "Potency": "inactive"},
      {"smiles": "CN/C(=C\\[N+](=O)[O-])NCCSCc1csc(CN(C)C)n1", "Potency": "inactive"},
      {"smiles": "Brc1ccc(Br)c(Br)c1", "Potency": "inactive"},
      {"smiles": "CC1(C)NC(=O)NC1=O", "Potency": "inactive"},
      {"smiles": "CCO[Si](CCC#N)(OCC)OCC", "Potency": "inactive"},
      {"smiles": "Cc1ccc([N+](=O)[O-])cc1S(=O)(=O)O", "Potency": "inactive"},
      {"smiles": "O=C(O)c1ccccc1C(=O)O", "Potency": "inactive"},
      {"smiles": "CC1(C)OC[C@@H]2O[C@@]3(C(=O)O)OC(C)(C)O[C@H]3[C@@H]2O1", "Potency": "inactive"},
      {"smiles": "CNC(=S)N(C)C", "Potency": "inactive"},
      {"smiles": "O=C1CCCC1", "Potency": "inactive"},
      {"smiles": "CC(O)CC(C)(C)O", "note": "(stereo unspecified)", "Potency": "inactive"},
      {"smiles": "COC(=O)CCCC(=O)OC", "Potency": "inactive"},
      {"smiles": "C=CCc1ccc(OC)c(OC)c1", "Potency": "inactive"},
      {"smiles": "Cc1ccc(S(=O)(=O)N=C=O)cc1", "Potency": "inactive"},
      {"smiles": "O=S(=O)(O)c1ccccc1", "Potency": "inactive"},
      {"smiles": "CN1C(=O)CC[C@H]1c1cccnc1", "Potency": "inactive"},
      {"smiles": "CCNC(=S)NCC", "Potency": "inactive"},
      {"smiles": "C=CC[N+](C)(C)CC=C", "Potency": "inactive"}
    ]}
  ]
}
